These results are taken from PubChem BioAssay (Tox21).

A number with no mark means an inactive call. Results filed as inconclusive are left out. Calls of active or inactive are those of the source. Unless noted, calls follow the shape of the full dose curve.

Assay [1] in a line: qHTS assay to identify small molecule antagonists of the sonic hedgehog signaling (Shh) pathway (AID 1259369). Also: nearly all actives have a fitted effect of over 45% in size. Also: potency is read from the fitted curve at half-maximal effect. An outline of the steps: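 Gli1 transcriptional reporter (firefly Luc) in NIH/3T3 background, conditioned-medium activated. 24hr exposure, luminescence endpoint.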
For assay [2], the target named is Estrogen receptor beta (Homo sapiens) (UniProt Q92731). The assay is described as follows: qHTS assay to identify small molecule antagonists of the estrogen receptor beta (ER-beta) signaling pathway (AID 1259378; active = well fitted inhibition curve with a large enough effect in the signal ratio in the repeat runs, not every such curve was filed as active; the % refers to the signal ratio; also: potency is read from the fitted curve at half-maximal effect). An outline of the steps: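 ER-beta-UAS-bla HEK293T (GripTite) cells in 2% charcoal-stripped FBS medium were preincubated 6 hr at 37C, dosed with compound, then stimulated with 1 nM E2 (final) for 16 hr; beta-lactamase reporter read by B/G FRET fluorescence after 2 hr substrate loading.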
Sequence of Estrogen receptor beta (Homo sapiens) (Q92731 whole entry, looked up): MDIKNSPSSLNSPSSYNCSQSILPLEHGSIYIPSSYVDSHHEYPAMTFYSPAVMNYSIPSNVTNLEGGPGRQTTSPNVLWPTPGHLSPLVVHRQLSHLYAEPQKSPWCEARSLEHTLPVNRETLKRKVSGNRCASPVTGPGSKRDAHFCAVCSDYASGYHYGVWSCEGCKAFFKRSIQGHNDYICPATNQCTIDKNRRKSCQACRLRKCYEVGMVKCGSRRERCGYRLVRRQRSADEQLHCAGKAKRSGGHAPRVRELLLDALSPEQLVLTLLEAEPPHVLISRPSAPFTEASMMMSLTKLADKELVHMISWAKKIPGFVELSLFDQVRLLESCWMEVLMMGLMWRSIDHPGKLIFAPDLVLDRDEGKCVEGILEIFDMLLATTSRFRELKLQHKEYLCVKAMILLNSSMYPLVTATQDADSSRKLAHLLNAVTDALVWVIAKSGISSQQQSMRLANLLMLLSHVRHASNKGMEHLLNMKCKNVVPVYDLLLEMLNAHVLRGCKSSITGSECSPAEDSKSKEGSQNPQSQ
For orientation: Quantitative high-throughput screening tests each substance at several concentrations.

Assay [3] in a line: qHTS assay to identify small molecule agonists of the estrogen receptor beta (ER-beta) signaling pathway - cell viability counter screen (AID 1259380; active = well fitted curve in the direction sought with a large enough effect in the repeat runs; an effect the other way counts as inactive or inconclusive; also: nearly all actives have a fitted effect of over 30% in size; also: potency is read from the fitted curve at half-maximal effect). An outline of the steps:
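In this qHTS counter screen, HEK293T cells carrying an ER-beta/UAS beta-lactamase reporter, grown in 2% charcoal-stripped FBS, received compound for 16 hr; ATP-based CellTiter-Glo luminescence was then read after 30 min at room temperature.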

A short description of assay [4]: qHTS assay to identify small molecule antagonists of the estrogen receptor beta (ER-beta) signaling pathway - cell viability counter screen (AID 1259382; active = well fitted curve in the direction sought with a large enough effect in the repeat runs; an effect the other way counts as inactive or inconclusive; also: series mostly up to about 92 µM; nearly all actives have a fitted effect of over 55% in size). In a few lines: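 HEK293T ER-beta-UAS-bla, 2% charcoal-stripped FBS; compounds + 1nM E2 16 hr 37C; CellTiter-Glo luminescence, 30 min RT.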
For assay [5], the target named is Estrogen receptor (Homo sapiens) (UniProt P03372). The assay is described as follows: qHTS assay to identify small molecule agonists of the estrogen receptor alpha (ER-alpha) signaling pathway in the presence of an antagonist (AID 1259383). Also: top concentration of the series differs between compounds; nearly all actives have a fitted effect of over 15% in size. An outline of the steps: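 ER-alpha agonism measured under antagonist challenge: 10.0nM ICI-182,780 (final) plus compound, 15 concentrations, 22hr, VM7Luc4E2 ERE-luciferase cells. Read by luminescence.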
Sequence of Estrogen receptor (Homo sapiens) (P03372 whole entry, looked up): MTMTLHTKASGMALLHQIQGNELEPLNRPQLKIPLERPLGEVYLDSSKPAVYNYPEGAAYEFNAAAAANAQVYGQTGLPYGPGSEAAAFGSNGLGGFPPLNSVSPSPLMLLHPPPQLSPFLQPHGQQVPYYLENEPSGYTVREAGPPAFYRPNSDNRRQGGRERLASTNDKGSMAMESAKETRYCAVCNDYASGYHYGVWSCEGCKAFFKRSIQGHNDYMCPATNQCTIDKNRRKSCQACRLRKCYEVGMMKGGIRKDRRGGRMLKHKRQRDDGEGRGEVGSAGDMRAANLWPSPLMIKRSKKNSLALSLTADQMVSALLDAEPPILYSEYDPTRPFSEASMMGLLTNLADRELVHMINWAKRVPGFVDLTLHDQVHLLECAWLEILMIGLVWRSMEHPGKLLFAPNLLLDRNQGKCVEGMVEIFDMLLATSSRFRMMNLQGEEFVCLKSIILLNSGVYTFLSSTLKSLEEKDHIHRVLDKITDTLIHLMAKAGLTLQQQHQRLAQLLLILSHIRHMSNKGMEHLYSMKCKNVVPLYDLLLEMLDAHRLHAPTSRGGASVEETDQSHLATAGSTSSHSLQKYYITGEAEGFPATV

Assay [6] can be described thus: qHTS assay to identify small molecule agonists or antagonists of the thyroid stimulating hormone receptor (TSHR) signaling pathway - wild type cell line counter screen (AID 1259384). Also: potency is read from the fitted curve at half-maximal effect. An outline of the steps:
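Wild-type HEK293 cells were plated 18 h at 37 C/5% CO2, pin-dosed with compound plus Ro20-1724 medium, held 30 min at room temperature, then given cAMP-d2 and anti-cAMP-cryptate; fluorescence was read after 1 h. Fifteen concentrations, triplicate.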

Assay [7] concerns the target Thyrotropin receptor (Homo sapiens) (UniProt P16473). The assay is described as follows: qHTS assay to identify small molecule antagonists of the thyroid stimulating hormone receptor (TSHR) signaling pathway (AID 1259385). Also: nearly all actives have a fitted effect of over 20% in size. An outline of the steps: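 TSHR-HEK293 cells were plated and held 18 h at 37C/5% CO2, then given compound plus Ro20-1724 and stimulated with TSH at 1.5 ng/mL final. After 30 min at room temperature, cAMP was detected with cAMP-d2/anti-cAMP-cryptate (1 h) by fluorescence.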

Assay [8] is described as follows: qHTS assay to identify small molecule agonists of the estrogen receptor alpha (ER-alpha) signaling pathway in the presence of an antagonist - cell viability counter screen (AID 1259386; active = well fitted curve in the direction sought with a large enough effect in the repeat runs; an effect the other way counts as inactive or inconclusive;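 also: cells exposed to compounds for 22 h at 37 °C before the viability read; nearly all actives have a fitted effect of over 30% in size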; also: potency is read from the fitted curve at half-maximal effect; as to activity change, negative = cytotoxicity: series mostly up to about 92 µM). An outline of the steps: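 Steps: 5-day stripped-FBS culture; seed and incubate 24hr; add ICI-182,780 (10.0nM final); pin 15-point compound titration; incubate 22hr at 37C; add CellTiter-Fluor at 21hr; read fluorescence.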

For assay [9], the target named is Progesterone receptor (Homo sapiens) (UniProt P06401). As to the kind of experiment: qHTS assay to identify small molecule agonists of the progesterone receptor (PR) signaling pathway (AID 1346784). Also: nearly all actives have a fitted effect of over 30% in size. An outline of the steps: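 Reporter assay, GripTite PR-UAS-bla HEK 293T cells: 16 hr exposure to DMSO-dissolved compounds at 37C, 5% CO2, in steroid-depleted (2% charcoal-stripped FBS) medium; beta-lactamase measured by FRET fluorescence.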
Sequence of Progesterone receptor (Homo sapiens) (P06401 whole entry, looked up): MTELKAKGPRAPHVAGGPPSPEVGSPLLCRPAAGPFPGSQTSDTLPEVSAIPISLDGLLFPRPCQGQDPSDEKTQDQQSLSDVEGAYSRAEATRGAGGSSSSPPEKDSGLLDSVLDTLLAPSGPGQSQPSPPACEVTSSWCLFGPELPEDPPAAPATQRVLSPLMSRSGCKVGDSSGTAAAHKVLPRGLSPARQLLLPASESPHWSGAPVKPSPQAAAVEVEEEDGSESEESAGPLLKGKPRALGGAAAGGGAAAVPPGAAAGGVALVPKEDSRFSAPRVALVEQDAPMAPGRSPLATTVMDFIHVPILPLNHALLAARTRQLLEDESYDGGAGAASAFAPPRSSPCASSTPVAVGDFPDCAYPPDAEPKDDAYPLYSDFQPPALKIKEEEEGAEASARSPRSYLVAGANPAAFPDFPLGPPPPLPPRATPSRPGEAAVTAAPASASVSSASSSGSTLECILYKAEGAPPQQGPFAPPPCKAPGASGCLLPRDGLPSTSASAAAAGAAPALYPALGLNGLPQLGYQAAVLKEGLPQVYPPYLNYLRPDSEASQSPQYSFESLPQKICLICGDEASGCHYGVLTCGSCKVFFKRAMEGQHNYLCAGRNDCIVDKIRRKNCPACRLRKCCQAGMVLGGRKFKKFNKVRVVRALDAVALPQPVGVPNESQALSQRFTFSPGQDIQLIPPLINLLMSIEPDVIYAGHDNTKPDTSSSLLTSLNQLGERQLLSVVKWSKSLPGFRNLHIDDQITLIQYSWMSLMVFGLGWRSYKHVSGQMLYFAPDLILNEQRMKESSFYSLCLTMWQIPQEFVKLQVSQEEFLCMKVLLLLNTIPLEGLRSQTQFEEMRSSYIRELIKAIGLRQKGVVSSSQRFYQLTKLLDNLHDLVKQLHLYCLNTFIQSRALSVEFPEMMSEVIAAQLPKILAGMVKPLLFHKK

For assay [10] the target is unchanged. As to the kind of experiment: qHTS assay to identify small molecule antagonists of the progesterone receptor (PR) signaling pathway (AID 1346795; active = well fitted inhibition curve with a large enough effect in the signal ratio in the repeat runs, not every such curve was filed as active; the % refers to the signal ratio). In a few lines:
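Stimulus R5020 at 1 nM final; cells HEK293T PR-UAS-bla; medium with 2% charcoal-stripped FBS; compound exposure 16 hr at 37C, 5% CO2; detection by FRET beta-lactamase substrate, 2 hr, room temperature.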

A short description of assay [11]: qHTS assay to identify small molecule antagonists of the TGF-beta/Smad signaling pathway - cell viability counter screen (AID 1346824; active = well fitted curve in the direction sought with a large enough effect in the repeat runs; an effect the other way counts as inactive or inconclusive; also: nearly all actives have a fitted effect of over 50% in size). In a few lines: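 SBE-bla HEK 293T cells were plated overnight at 37 C, then given compounds in DMSO plus TGF-beta1 (added as 0.25 ng/mL solution) for 5 hr. After the bla read, CellTiter-Glo was added to the same wells and luminescence read after 30 min at room temperature.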

Assay [12] is described as follows: qHTS assay to identify small molecule agonists of the TGF-beta/Smad signaling pathway - cell viability counter screen (AID 1346829; active = well fitted curve in the direction sought with a large enough effect in the repeat runs; an effect the other way counts as inactive or inconclusive; also: top concentration of the series differs between compounds; nearly all actives have a fitted effect of over 45% in size). An outline of the steps:
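Tox21 qHTS format: SBE-bla HEK 293T cells treated with DMSO-dissolved compounds for 5 hr; CellTiter-Glo luminescence after 30 min at room temperature.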

The target of assay [13] is Thyrotropin-releasing hormone receptor (Homo sapiens) (UniProt P34981). The assay is described as follows: qHTS assay to identify small molecule antagonists of the thyrotropin-releasing hormone receptor (TRHR) signaling pathway (AID 1346877; active = well fitted inhibition curve with a large enough effect in the repeat runs, not every such curve was filed as active; also: series mostly up to about 51 µM). An outline of the steps:
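Human TRHR in HEK293 cells; inhibition of the intracellular calcium rise triggered by 1 nM TRH was followed by fluorescence over 3 min. Compounds were run at 15 concentrations, three replicates each.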

Assay [14] shares this target. As to the kind of experiment: qHTS assay to identify small molecule agonists of the thyrotropin-releasing hormone receptor (TRHR) signaling pathway (AID 1346891). Also: series mostly up to about 58 µM. An outline of the steps: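 Readout was intracellular calcium fluorescence in TRHR-Hek293 cells. Cells were incubated 18 h, dye-loaded 2 h at 37 °C, and treated with compound in agonist mode.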
The nature of assay [15]: qHTS assay to identify small molecule agonists of the androgen receptor (AR) signaling pathway in the presence of an antagonist - cell viability counter screen (AID 1259379; active = well fitted curve in the direction sought with a large enough effect in the repeat runs; an effect the other way counts as inactive or inconclusive; also: nearly all actives have a fitted effect of over 25% in size; also: potency is read from the fitted curve at half-maximal effect;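 as to activity change, negative = cytotoxicity: MDA-kb2 human breast cancer cells carrying an MMTV luciferase reporter; series mostly up to about 92 µM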). In a few lines: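 Counter screen for cell viability run in parallel with the AR agonist-mode luciferase assay. MDA-kb2 cells were co-treated with nilutamide (3.0uM final) and compounds, then incubated 16 hr at 37C, and CellTiter-Fluor fluorescence was measured.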

Assay [16] has as its target Androgen receptor (Homo sapiens) (UniProt P10275). The assay is described as follows: qHTS assay to identify small molecule agonists of the androgen receptor (AR) signaling pathway in the presence of an antagonist (AID 1259381). Also: nearly all actives have a fitted effect of over 15% in size. An outline of the steps: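 AR antagonist background: nilutamide 3.0uM final. Cell line: MDA-kb2, MMTV-driven luciferase, responsive to both AR and GR. Exposure 16hr, 37C, no CO2; ONE-Glo luminescence.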

A short description of assay [17]: qHTS assay to identify small molecule antagonists of the progesterone receptor (PR) signaling pathway - cell viability counter screen (AID 1346798; active = well fitted curve in the direction sought with a large enough effect in the repeat runs; an effect the other way counts as inactive or inconclusive; also: nearly all actives have a fitted effect of over 50% in size; also: potency is read from the fitted curve at half-maximal effect; as to activity change, negative = cytotoxicity: series mostly up to about 92 µM). In a few lines: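 In the same plates used for the beta-lactamase readout, cell viability of compound- and R5020-treated PR-UAS-bla HEK293T cells (16 hr, 37C) was assessed by CellTiter-Glo luminescence.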
A short description of assay [18]: qHTS assay to identify small molecule agonists of the TGF-beta/Smad signaling pathway (AID 1346859; active = well fitted activation curve with a large enough effect in the signal ratio in the repeat runs, not every such curve was filed as active; the % refers to the signal ratio; also: series mostly up to about 77 µM). An outline of the steps:
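Screening used HEK 293T SBE-bla cells at 4,000/well. Test agents: 5 hr, 37 C. Detection: FRET substrate, 2 hr RT, then excitation 405 nm with emissions at 460 and 530 nm.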

Assay [19] is described as follows: qHTS assay to identify small molecule agonists of the progesterone receptor (PR) signaling pathway - cell viability counter screen (AID 1346799). Also: nearly all actives have a fitted effect of over 45% in size. In a few lines:
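Multiplexed viability read: CellTiter-Glo luminescence, 30 min RT, following LiveBLAzer FRET measurement on PR-UAS-bla HEK293T cells exposed to compounds 16 hr.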
% is scaled to controls: 0 for no effect and ±100 for the full control effect.

Sequence of Androgen receptor (Homo sapiens) (P10275 whole entry, looked up): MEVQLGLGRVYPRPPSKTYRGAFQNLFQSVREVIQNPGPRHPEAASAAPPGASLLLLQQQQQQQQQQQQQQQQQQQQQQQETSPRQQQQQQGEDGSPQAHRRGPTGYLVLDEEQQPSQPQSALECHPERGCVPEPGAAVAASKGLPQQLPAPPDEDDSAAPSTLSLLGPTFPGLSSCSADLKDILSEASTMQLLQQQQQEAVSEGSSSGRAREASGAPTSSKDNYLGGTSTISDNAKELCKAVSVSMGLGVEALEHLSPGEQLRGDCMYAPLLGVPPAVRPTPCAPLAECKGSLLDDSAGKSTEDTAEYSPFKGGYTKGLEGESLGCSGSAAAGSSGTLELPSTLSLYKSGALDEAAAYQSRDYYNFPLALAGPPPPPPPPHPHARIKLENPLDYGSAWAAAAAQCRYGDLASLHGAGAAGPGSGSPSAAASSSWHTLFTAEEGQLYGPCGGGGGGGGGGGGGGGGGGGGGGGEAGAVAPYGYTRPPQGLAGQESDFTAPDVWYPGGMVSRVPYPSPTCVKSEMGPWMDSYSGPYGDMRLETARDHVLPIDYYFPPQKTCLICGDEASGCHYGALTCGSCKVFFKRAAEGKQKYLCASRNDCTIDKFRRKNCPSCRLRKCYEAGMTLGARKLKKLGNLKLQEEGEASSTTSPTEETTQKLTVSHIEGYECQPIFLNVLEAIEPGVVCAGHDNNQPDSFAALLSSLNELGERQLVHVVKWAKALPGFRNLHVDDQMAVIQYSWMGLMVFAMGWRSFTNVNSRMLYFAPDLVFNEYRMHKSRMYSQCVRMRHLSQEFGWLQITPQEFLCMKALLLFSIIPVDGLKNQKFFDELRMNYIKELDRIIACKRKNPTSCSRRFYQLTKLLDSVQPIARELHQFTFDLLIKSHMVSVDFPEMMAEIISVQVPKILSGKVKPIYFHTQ
Sequence of Thyrotropin receptor (Homo sapiens) (P16473 whole entry, looked up): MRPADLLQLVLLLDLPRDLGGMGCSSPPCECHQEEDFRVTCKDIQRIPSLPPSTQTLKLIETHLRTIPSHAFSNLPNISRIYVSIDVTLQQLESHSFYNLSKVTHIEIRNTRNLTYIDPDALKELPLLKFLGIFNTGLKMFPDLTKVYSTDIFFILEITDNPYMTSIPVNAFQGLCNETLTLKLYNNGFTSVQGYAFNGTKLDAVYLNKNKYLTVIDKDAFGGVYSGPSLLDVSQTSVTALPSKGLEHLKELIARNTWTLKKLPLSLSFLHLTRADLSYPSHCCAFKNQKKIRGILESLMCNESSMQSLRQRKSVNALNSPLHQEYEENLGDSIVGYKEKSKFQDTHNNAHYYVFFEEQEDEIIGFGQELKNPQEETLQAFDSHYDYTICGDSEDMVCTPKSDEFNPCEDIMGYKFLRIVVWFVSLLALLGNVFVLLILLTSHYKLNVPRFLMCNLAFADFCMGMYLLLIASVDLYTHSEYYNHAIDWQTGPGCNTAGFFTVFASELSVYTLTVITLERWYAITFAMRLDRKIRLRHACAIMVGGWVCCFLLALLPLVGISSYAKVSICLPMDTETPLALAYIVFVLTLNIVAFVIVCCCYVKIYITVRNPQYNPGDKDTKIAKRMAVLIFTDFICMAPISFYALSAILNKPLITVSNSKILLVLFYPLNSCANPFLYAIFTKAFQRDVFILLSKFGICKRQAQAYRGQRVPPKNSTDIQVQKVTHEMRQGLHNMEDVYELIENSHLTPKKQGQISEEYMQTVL
Sequence of Thyrotropin-releasing hormone receptor (Homo sapiens) (P34981 whole entry, looked up): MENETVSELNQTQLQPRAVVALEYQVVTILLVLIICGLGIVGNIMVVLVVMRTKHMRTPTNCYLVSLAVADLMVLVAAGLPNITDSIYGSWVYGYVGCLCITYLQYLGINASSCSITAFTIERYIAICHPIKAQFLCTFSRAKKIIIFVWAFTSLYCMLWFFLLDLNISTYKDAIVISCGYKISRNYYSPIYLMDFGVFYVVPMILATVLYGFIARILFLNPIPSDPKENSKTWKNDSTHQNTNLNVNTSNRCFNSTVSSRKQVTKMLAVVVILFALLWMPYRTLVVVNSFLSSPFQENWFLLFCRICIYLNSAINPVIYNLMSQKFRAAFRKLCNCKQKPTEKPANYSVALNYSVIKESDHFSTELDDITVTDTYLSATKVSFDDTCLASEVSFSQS

For `COc1cc2nc(N(C)CCCNC(=O)C3CCCO3)nc(N)c2cc1OC` (stereo not drawn), the Potency in [1] is 13.3 µM (active); in [8], 23.7 µM (active). Also, the Potency result in [2], in assay [3], in [4], in assay [5], in [6] and in assay [7] was “inactive” throughout. Further, the Potency entry in assay [9], in [10], in assay [11] and in assay [14] was “inactive” each time. Besides, the call in assay [12] and in assay [13] was inactive.

For the compound `CC(=O)OC[C@H]1O[C@@H](n2ncc(=O)[nH]c2=O)[C@H](OC(C)=O)[C@@H]1OC(C)=O`, the Potency result in [1], in [15], in assay [16], in assay [5], in [6] and in assay [7] was “inactive” in each case. The Potency entry in assay [8], in [9], in [11], in assay [18] and in assay [14] was “inactive” each time. The Potency was 1.33 µM (active) in assay [3] and 2.37 µM (active) in assay [17]. In addition, the compound was classed as inactive in [12] and in assay [13].

For the compound `OCc1cc(C(O)CNCCCCCCOCCCCc2ccccc2)ccc1O` (stereo not drawn), the Potency in assay [1] is 6.68 µM (active); in [2], 16.8 µM (active); in assay [15], 26.6 µM (active); in [3], 21.1 µM (active); in assay [6], 0.0009 µM (active); in assay [8] it was 11.9 µM (active). The Potency result in [5], in assay [7], in assay [9], in assay [11], in assay [18] and in assay [14] was “inactive” in each case. The result in [12] and in assay [13] was inactive.

Regarding `Cc1nn(C)c(Oc2ccccc2)c1/C=N/OCc1ccc(C(=O)OC(C)(C)C)cc1`, the results for the Potency in [1] and in assay [15] were 0.0273 µM (active) and 0.0306 µM (active), respectively. Besides, the Potency entry in assay [3], in [16], in assay [5], in [6], in assay [9] and in assay [17] was “inactive” throughout. For the same compound, the Potency entry in assay [11], in assay [18] and in assay [14] was “inactive” throughout. Moreover, the call in [12] and in assay [13] was inactive.

As to `CC(CSC(=O)c1ccccc1)C(=O)N1C[C@@H](Sc2ccccc2)C[C@H]1C(=O)O` (stereo partly drawn), the activity change, negative = inhibition was 9.12% [at 19 µM] in assay [1], -6.99% [at 19 µM] in assay [7] and 1.77% [at 18.9 µM] in assay [10]. The activity change, negative = cytotoxicity in assay [15] is 1.42% [at 19 µM]; in assay [3], 0.0866% [at 19 µM]; in assay [4], 5.8% [at 19 µM]; in assay [17] it was -8.73% [at 18.9 µM]; in assay [19], -1.53% [at 19 µM]; in assay [12] it was 4% [at 15.8 µM]. For the same compound, the Potency result in assay [5] is “inactive”. Also, the activation in assay [18] is 0.21% [at 15.8 µM]. The activity, negative = inhibition in assay [13] was -5.47% [at 10.5 µM].

Consider `C/C(=C(\CCOP(=O)(O)O)SC(=O)c1ccccc1)N(C=O)Cc1cnc(C)nc1N`, for which the activity change, negative = inhibition in [1] was 1.8% [at 8.39 µM]; in assay [7], -1.28% [at 8.39 µM]; in assay [10], 5.03% [at 8.39 µM]. Also, the activity change, negative = cytotoxicity in assay [15] is 1.6% [at 8.39 µM]; in [3], 7.29% [at 8.39 µM]; in assay [8], 1.33% [at 8.39 µM]; in assay [17], 9.64% [at 8.39 µM]; in assay [19] it was -10.4% [at 8.39 µM]; in [12], 0.402% [at 6.97 µM]. For the same compound, the activation in [16] is -1.54% [at 8.39 µM]; in [5], 0.094% [at 8.39 µM]; in assay [9], -0.857% [at 8.39 µM]; in assay [18], 2.27% [at 6.97 µM]; in assay [14] it was -0.266% [at 5.23 µM]. The cAMP activity change in assay [6] was -0.23% [at 8.39 µM, hits give high values]. Moreover, the viability change, negative = cytotoxic in assay [11] is 4.01% [at 6.97 µM]. Moreover, the activity, negative = inhibition in assay [13] is -3.24% [at 4.65 µM].

Turning to `O=C(NCC1CN(c2ccc(N3CCOCC3=O)cc2)C(=O)O1)c1ccc(Cl)s1` (stereo not drawn), the Potency result in assay [1], in [2], in assay [15], in [5], in assay [6] and in assay [7] was “inactive” in each case. Moreover, the Potency result in assay [8], in assay [9], in [17], in [11] and in assay [14] was “inactive” each time. In addition, the compound was classed as inactive in assay [12] and in [13].
